Outcome and AC50 data for 31 compounds are collected here from PubChem BioAssay (EPA / NIEHS).

Inconclusive results are not listed. Active and inactive are the calls of the source. The calls were made as follows: active = hit-call score of the fitted dose curve at least 0.9, where 1 is the maximum; inconclusive = response in the unintended direction; inactive = score below 0.9.

For orientation: AC50 means the midpoint of the concentration-response curve, whichever way the signal moves.

The nature of this test: ACEA_ER_AUC_viability: ACEA Biosciences xCELLigence Real-Time Cell Analysis on Estrogen Receptor Agonism for Viability (AID 2283782).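 Also: continuous compound exposure with impedance area under curve over 80 h; hit means loss of impedance signal meaning reduced cell growth or viability.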 The method, boiled down: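 T47D cells preconditioned in phenol red-free RPMI with charcoal-stripped FBS, then dosed with 8-point 1:4 series from 100 uM (up to 0.5% DMSO). Impedance monitored up to ~80 h; area-under-curve loss versus DMSO taken as viability.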
Regarding `CC(C)C(C)(C)C(C)(C)C(C)(C)S`, the compound was called inactive.
Regarding `CC(C)=CCC[C@H](C)CC=O`, the compound was called inactive.
Same read-out and setting: the result for `CCCCCCC#CC(=O)OC` reads “inactive”.
As to `NC(=O)c1ccccc1Cl`, the AC50 is 27.1 µM (active).
As to `Clc1cccc(Cl)n1`, the call was inactive.
As to `CCCCC(CC)COCCC#N` (stereo unspecified), the compound was classed as inactive.
Same read-out and setting: for `CC(C)=CCC/C(C)=C/COC=O` the value was “inactive”; for `O=C(O)CCSCCC(=O)O`, “inactive”.
As to `CCCCC(CC)COC(=O)/C=C\C(=O)OCC(CC)CCCC` (stereo unspecified), the AC50 was 27.4 µM (active).
As for `CC(C#N)(CCC(=O)O)N=NC(C)(C#N)CCC(=O)O` (stereo unspecified), the call was inactive.
On the same count and under the same terms, the result for `CC(C)[C@@H]1CC[C@@H](C)CC1=O` reads “inactive”.
Regarding `CC(CN1c2ccccc2Sc2ccccc21)N(C)C` (stereo unspecified), the AC50 is 17.2 µM (active).
In the case of `CCCCCCCCC`, the outcome was inactive.
The same measure, in the same setting: the result for `Cc1ccc2ccccc2n1` reads “inactive”.
For `CCC(=O)/C=C/C1C(C)=CCCC1(C)C` (stereo unspecified), the compound was classed as inactive.
Take `O=c1oc(=O)c2cc3c(=O)oc(=O)c3cc12`: the result was inactive.
Same read-out and setting: the result for `[Ca+2]` reads “inactive”.
The same measure, in the same setting: the result for `CN(C)CCCN` reads “inactive”; that for `CC(C)CCCCCCCOC(=O)c1ccc(C(=O)OCCCCCCCC(C)C)c(C(=O)OCCCCCCCC(C)C)c1`, “inactive”; that for `CCCC(=O)c1cc(O)c(O)cc1O`, “inactive”.
The same measure, in the same setting: the result for `CC(=O)Nc1ccccc1O` reads “inactive”.
Consider `c1ccc2sc(SN(C3CCCCC3)C3CCCCC3)nc2c1`, for which the AC50 is 81.8 µM (active).
Regarding `C=C[Si](OCC)(OCC)OCC`, the compound was classed as inactive.
Same read-out and setting: for `Nc1cccc(S(=O)(=O)c2cccc(N)c2)c1` the value was “inactive”.
Same read-out and setting: the result for `CN(C)C(=N)N=C(N)N` reads “inactive”.
On to `Nc1cc([N+](=O)[O-])ccc1O`, for which the half-maximal activity concentration (AC50) is 9.92 µM (active).
On the same count and under the same terms, the result for `C=CC(C)(O)CCC=C(C)CCC=C(C)C` (stereo unspecified) reads 67.1 µM (active).
As to `Cc1ccc(S)cc1`, the compound was classed as inactive.
With `CC(=O)OCc1ccc2c(c1)OCO2`, the outcome was inactive.
Consider `C=CC(=O)NCOCC(C)C`, for which the outcome was inactive.
As to `CCO[Si](CCCS)(OCC)OCC`, the result was inactive.
